The list is not random: actives were taken first. Their share in the collection is about 2.3%.
H9c2 TAG inh = triacylglycerol accumulation inhibition | AID 651582 | actives 0.66% (n = 230,000) | inhibition, % at 12.5 µM | H9c2 cells, Nile Red lipid (TAG) fluorescence; cells loaded with 200 µM oleic acid;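 active means pattern-corrected inhibition of lipid staining of at least 50% with the nuclear-stain viability signal not falling by more than 50%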
aDG glyco act = increases alpha dystroglycan glycosylation; Pro5-aDG cells, alpha-DG glycosylation AlphaScreen (IIH6); 0% Pro5, 100% B10-LARGE cell signal; activation, % at 10 µM; actives 0.22% (n = 360,000); AID 624168;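 active means activation of at least 8% versus controls, or a plate z-score of at least 8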;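 further: Pro5 are CHO cells carrying HIG-tagged alpha-DG that lacks glycosylation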
Cardio protect = modulators protecting cardiomyocytes from myocardial damage | actives 0.63% (n = 360,000) | protection from H2O2 cell death, % at 20 µM | H9c2 cardiomyocytes, H2O2 injury protection, ATPLite, 2 h;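 active means compounds giving at least 50% protection of heart cells from peroxide-induced death in the single-dose screen, raw or plate-pattern-corrected value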
FAS-TE inh = FAS thioesterase (human) inhibition; recombinant FAS-TE, OMFH fluorogenic substrate, fluorescence endpoint; inhibition, % at 15 µM; actives 0.67% (n = 360,000); AID 602261;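 active means compounds whose normalised, plate-corrected inhibition of enzyme fluorescence in the single-dose primary screen is 50% or more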
Target sequence (P49327 whole entry, looked up): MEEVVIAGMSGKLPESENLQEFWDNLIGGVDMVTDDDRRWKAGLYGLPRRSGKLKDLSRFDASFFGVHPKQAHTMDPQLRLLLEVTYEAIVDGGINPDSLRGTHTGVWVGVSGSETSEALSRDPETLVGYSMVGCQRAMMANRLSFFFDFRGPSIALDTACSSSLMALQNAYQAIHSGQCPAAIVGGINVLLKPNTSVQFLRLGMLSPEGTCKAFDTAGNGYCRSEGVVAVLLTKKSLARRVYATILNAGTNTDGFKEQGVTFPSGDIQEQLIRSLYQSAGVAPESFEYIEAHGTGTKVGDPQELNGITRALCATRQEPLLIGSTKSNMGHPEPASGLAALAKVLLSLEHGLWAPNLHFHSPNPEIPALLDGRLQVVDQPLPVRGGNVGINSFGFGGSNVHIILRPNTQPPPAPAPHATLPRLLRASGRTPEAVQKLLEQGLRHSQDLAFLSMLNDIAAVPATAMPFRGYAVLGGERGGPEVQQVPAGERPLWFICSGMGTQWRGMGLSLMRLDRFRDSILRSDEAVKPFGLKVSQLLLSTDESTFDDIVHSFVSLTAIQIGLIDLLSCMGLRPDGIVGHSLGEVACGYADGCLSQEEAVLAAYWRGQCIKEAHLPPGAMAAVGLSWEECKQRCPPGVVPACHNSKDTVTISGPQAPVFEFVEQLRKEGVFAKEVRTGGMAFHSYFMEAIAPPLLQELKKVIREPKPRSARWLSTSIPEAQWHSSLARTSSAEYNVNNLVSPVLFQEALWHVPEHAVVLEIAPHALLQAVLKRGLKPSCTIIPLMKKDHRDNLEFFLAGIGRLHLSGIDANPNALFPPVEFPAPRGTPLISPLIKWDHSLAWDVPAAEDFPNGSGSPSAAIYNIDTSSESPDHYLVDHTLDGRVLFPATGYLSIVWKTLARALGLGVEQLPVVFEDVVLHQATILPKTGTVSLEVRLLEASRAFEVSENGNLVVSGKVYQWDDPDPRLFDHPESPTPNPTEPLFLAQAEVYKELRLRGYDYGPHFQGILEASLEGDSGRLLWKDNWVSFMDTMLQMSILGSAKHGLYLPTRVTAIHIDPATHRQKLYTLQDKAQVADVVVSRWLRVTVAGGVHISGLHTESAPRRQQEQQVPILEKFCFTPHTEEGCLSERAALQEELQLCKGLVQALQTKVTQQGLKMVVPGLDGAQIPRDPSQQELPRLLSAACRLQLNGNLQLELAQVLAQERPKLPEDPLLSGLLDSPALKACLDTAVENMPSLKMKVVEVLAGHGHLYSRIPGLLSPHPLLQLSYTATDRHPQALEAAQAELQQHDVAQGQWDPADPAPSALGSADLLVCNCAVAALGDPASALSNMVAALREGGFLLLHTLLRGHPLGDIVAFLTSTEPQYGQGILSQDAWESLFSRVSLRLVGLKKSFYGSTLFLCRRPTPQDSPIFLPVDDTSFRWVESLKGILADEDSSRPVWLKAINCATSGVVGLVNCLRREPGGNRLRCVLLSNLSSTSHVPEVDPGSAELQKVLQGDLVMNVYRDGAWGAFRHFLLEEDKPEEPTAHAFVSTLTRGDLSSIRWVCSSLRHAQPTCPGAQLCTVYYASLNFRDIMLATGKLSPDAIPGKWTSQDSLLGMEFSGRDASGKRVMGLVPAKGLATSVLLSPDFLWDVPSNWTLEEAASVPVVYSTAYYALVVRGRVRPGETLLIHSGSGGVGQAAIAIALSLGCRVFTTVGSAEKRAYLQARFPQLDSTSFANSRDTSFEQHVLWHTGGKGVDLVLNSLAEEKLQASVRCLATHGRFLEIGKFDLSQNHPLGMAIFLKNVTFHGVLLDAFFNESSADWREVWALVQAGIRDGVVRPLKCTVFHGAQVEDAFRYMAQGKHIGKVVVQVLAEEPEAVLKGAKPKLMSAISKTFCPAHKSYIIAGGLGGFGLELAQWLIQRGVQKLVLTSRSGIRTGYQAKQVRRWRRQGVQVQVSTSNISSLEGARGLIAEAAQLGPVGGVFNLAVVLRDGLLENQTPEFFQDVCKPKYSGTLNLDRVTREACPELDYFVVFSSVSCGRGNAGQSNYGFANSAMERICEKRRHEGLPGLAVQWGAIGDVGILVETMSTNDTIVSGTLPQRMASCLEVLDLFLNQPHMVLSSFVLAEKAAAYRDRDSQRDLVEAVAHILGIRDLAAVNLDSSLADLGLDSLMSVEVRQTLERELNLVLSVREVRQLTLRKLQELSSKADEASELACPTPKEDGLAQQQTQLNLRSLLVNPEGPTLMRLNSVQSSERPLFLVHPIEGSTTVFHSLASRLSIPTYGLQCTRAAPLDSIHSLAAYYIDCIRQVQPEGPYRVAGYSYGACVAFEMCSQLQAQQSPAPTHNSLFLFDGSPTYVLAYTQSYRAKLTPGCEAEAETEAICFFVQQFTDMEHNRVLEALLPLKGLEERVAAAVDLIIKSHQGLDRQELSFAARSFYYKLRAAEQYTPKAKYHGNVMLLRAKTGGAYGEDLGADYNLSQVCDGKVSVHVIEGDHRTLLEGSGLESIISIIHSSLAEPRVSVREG
beta cell repl = inducers of beta-cell replication in MIN6 cells; actives 0.29% (n = 330,000); MIN6 cells proliferation, ATPlite luminescence, 48 h; cells starved in 0.2% serum; 100% = growth in 10% serum; AID 2380; proliferation, % at 10 µM;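 active means compounds whose signal lies at least 3.5 SD above the mean of all wells on their plate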
Calpain2 inh = inhibitors of pig calpain II. inhibition, % at 16 µM. purified calpain II, fluorogenic peptide substrate, 30 min. AID 1236. actives 0.37% (n = 220,000);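 active means inhibition above about 50%, limit read from the data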
FAS-TE conf = confirmation of human fatty acid synthase thioesterase inhibitors; shares compounds with FAS-TE inh; recombinant FAS-TE, OMFH fluorogenic substrate, fluorescence; inhibition, % at 15 µM; actives 45% (n = 2,300);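 active means compounds inhibiting the enzyme by at least 50% at 15 µM in any one of the replicates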
Numbers stand for hits; i = inactive; nt = no result shown.

SMILES	H9c2 TAG inh	aDG glyco act	Cardio protect	FAS-TE inh	beta cell repl	Calpain2 inh	FAS-TE conf
CC(=O)N(C)c1ccc(OCC(O)CN(c2ccccc2C)S(=O)(=O)c2ccc(C)cc2)cc1 (centres undefined)	nt	i	i	i	i	nt	nt
N/C(=N\OC(=O)CCC1CCCC1)c1cccc([N+](=O)[O-])c1	nt	i	i	62	i	i	66
COC(=O)Cc1c(C)c2ccc(OCC(=O)NC3CCS(=O)(=O)C3)cc2oc1=O (centres undefined)	nt	i	i	i	i	nt	nt
O=C(CCN1C(=O)/C(=C/c2ccccc2Cl)SC1=S)Nc1ccccc1C(=O)O	nt	i	i	71	i	nt	77
CCN(C[C@H]1N[C@@](Cc2ccccc2)(C(=O)OC)[C@H]2C(=O)N(C)C(=O)[C@@H]12)S(=O)(=O)c1ccc(-c2ccccc2)cc1	i	i	i	51.6	i	nt	i
O=[N+]([O-])c1cccc(NC(=S)N2CCc3ccccc3C2)c1	i	i	i	51	i	i	23
Cc1ccc(-c2nnc(Nc3ccc4c(c3)OCO4)c3ccccc23)cc1S(=O)(=O)NC(C)C	nt	i	i	51	i	i	i
CS(=O)(=O)N(CC(=O)N/N=C/c1cc([N+](=O)[O-])ccc1Cl)c1ccccc1	i	i	i	i	i	i	nt
COC(=O)c1ccccc1NC(=O)COC(=O)c1ccc(C)c(NC(=O)c2ccco2)c1	nt	i	i	71	i	i	i
CCOc1ccc(NC(=S)N2CCc3cc(OC)c(OC)cc3C2COc2ccc3c(C)cc(=O)oc3c2)cc1 (centres undefined)	nt	i	i	77.7	i	i	i
COc1cc(/C=N/NC(=O)c2ccc(Cl)cc2)ccc1OCC(=O)N1CC(C)OC(C)C1 (centres undefined)	i	i	i	i	i	i	nt
C=CC[C@H](CC(=O)N(CCO)Cc1ccccc1)C(=O)N[C@@H](C)COC(=O)[C@@H](CC=C)Cc1ccc(F)cc1	i	i	i	i	i	nt	nt
COc1ccc(S(=O)(=O)N2CCCC2=O)cc1N(C)S(C)(=O)=O	nt	i	i	i	i	nt	nt
CC1=C(C(=O)N2CCCCCC2)CC(CC(=O)NCCCN(C)C)C(=O)N1Cc1ccc(C(C)(C)C)cc1 (centres undefined)	nt	i	nt	i	nt	nt	nt
COc1cc([N+](=O)[O-])cc(/C=N/NC(=O)c2cccnc2)c1O	i	i	i	62	i	i	74
NS(=O)(=O)c1ccc(CCNC(=O)COC(=O)c2cc([N+](=O)[O-])ccc2N2CCOCC2)cc1	i	i	i	i	i	nt	nt
CCn1c(C)c(C(C)=O)c(N2CCN(c3ccccc3)CC2)nc1=S	i	i	i	i	i	i	nt
Nc1cccc2c1C(=O)c1ccc(Cl)cc1C2=O	i	i	i	i	nt	nt	nt
O=C(CSc1nnc(-c2c[nH]c3ccccc23)o1)N1CCCCC1	nt	i	i	i	i	i	nt
NC(Cc1ccc(Cl)cc1)c1csc(Nc2cc(NCCCO)ncn2)n1 (centres undefined)	i	i	i	i	nt	nt	nt
CC(C(=O)NCCC1=CCCCC1)c1ccc([N+](=O)[O-])cc1 (centres undefined)	i	i	i	70	i	i	69
Cc1ccccc1-n1c(=O)/c(=C\c2ccco2)s/c1=C(/C#N)C(=O)Nc1ccccc1	nt	i	71	62	i	i	i
Nc1c(C(=O)NCCc2ccccc2)sc2nc(N3CCOCC3)c3c(c12)CCCC3	i	i	i	i	i	i	nt
COc1cc(CCc2ccccc2)c(C(=O)O)c(O)c1C/C=C(/C)CCC=C(C)C	i	i	i	87	nt	nt	59
CCOc1ccc(S(=O)(=O)c2c(C(=O)c3ccccc3)cnc3cc4c(cc23)OCCO4)cc1	nt	i	i	80	i	i	i
SMILES	H9c2 TAG inh	aDG glyco act	Cardio protect	FAS-TE inh	beta cell repl	Calpain2 inh	FAS-TE conf
N/C(=N\OC(=O)CCCc1ccccc1)c1cccc([N+](=O)[O-])c1	i	i	i	50	i	i	63
O=C1c2ccccc2C(=O)N1OS(=O)(=O)c1ccc(F)cc1	nt	i	i	70.7	nt	nt	50.4
CC(NC(=O)CC(c1ccccc1)c1cc(Cl)ccc1O)c1ccccc1 (centres undefined)	nt	i	i	50	nt	i	i
COC(=O)c1ccc(N2CCOCC2)c(NC(=O)c2ccco2)c1	i	i	i	i	i	nt	nt
CC(OC(=O)CCN=C1NS(=O)(=O)c2ccccc21)C(=O)Nc1ccccc1F (centres undefined)	i	i	i	i	i	nt	nt
CN(C)S(=O)(=O)c1cc(NC(=O)COC(=O)c2nc(Cl)ccc2Cl)ccc1Cl	i	i	i	i	i	nt	nt
Cn1cnnc1Sc1cc(N2CCN(S(=O)(=O)c3ccc4ccccc4c3)CC2)ccc1[N+](=O)[O-]	nt	i	i	64	i	i	i
O=c1c2ccccc2cnn1Cc1ccc(Br)cc1F	nt	i	i	i	i	nt	nt
COc1ccc(Br)cc1CN(C)C(C)C(=O)Nc1cc([N+](=O)[O-])ccc1OC (centres undefined)	nt	i	i	54	i	i	i
O=C(c1cc(COc2cccc(C(F)(F)F)c2)on1)N1CCC(c2ccccc2)CC1	i	i	i	i	i	nt	nt
COc1cc(CNC(=O)c2cc(-c3ccc(F)cc3C)n[nH]2)cc(OC)c1	i	i	i	i	nt	nt	nt
COc1cc(OC)cc(-c2noc([C@@H]3O[C@H](CO)[C@H](O)[C@H](O)[C@H]3O)n2)c1	i	i	i	i	nt	nt	nt
COc1ccc(NC(=O)C(OC)c2ccccc2)cc1Cl (centres undefined)	i	i	i	i	i	i	nt
CC(=O)OCCCNc1cc(Sc2ccc(Cl)cc2)c2nonc2c1[N+](=O)[O-]	i	i	i	62	nt	i	i
N=c1c(C(=O)NC2CCCC2)cc2c(=O)n3ccccc3nc2n1C1CCCCC1	nt	i	i	i	i	nt	nt
Cc1ccc(S(=O)(=O)Oc2ccc(/C=C(/NC(=O)c3ccccc3)C(=O)NCCC(=O)O)cc2)cc1	i	i	i	i	i	i	nt
Cc1c(C(=O)Nc2ccc(-c3nnc4n3CCCCC4)cc2)oc2c1ccc1ccccc12	nt	i	52.3	78.0	i	i	i
COc1ccc(-c2cc(C)no2)cc1S(=O)(=O)N1CCN(c2ccc([N+](=O)[O-])cc2)CC1	nt	i	i	50	i	nt	i
Cc1nnc2n(Cc3ccccc3)c(=O)c3c4c(sc3n12)COC(C(C)C)C4 (centres undefined)	nt	i	i	55	i	i	i
COC(=O)c1ccccc1NC(=S)NC(NC(=O)COc1ccccc1)C(Cl)(Cl)Cl (centres undefined)	i	i	i	71	i	i	i
COCCn1cc(-c2csc(N)n2)c2ccccc21	nt	i	i	i	i	nt	nt
